Hits are enriched below; roughly 19% of the tested compounds scored in any of these assays.
DT40 TDP1 CPT: qHTS for Inhibitors of human tyrosyl-DNA phosphodiesterase 1 (TDP1): qHTS in cells in presence of CPT. AID 686979, 2013. 420,000 compounds, 12% hits. chicken DT40 Tdp1-/-;hTDP1 cells + 20 nM CPT, ATP luminescence, 48 h. Potency, µM (highest dose often 46.2 µM), for the others: at the highest dose activity change, negative = growth inhibition, most hits filed as inhibitors; also: potency is read from the fitted curve at half-maximal effect; nearly all actives have a fitted effect of over 55% in size
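Chicken DT40 Tdp1-/- cells stably complemented with human TDP1 were seeded at 400 cells/well in medium containing 20 nM camptothecin, exposed to pin-transferred compounds, and grown at 37 °C for at least 48 hr. Viability was read as ATP luminescence.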
DT40 TDP1 no CPT: qHTS for Inhibitors of human tyrosyl-DNA phosphodiesterase 1 (TDP1): qHTS in cells in absence of CPT; DT40 Tdp1-/- hTDP1 cells, no CPT, ATP luminescence, 48 h; Potency, µM (titrated, usually from 46.2 µM), without a hit: at the highest dose activity change, negative = growth inhibition, most hits filed as inhibitors; 420,000 compounds, 15% hits; also: potency is read from the fitted curve at half-maximal effect; nearly all actives have a fitted effect of over 55% in size
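Luminescent ATP content (CellTiter-Glo) served as the growth readout. Knockout chicken DT40 cells expressing human TDP1 were exposed to compounds without camptothecin for a minimum 48 hr at 37 °C.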
HT1080 IDH1KD tx: qHTS for induction of synthetic lethality in tumor cells producing 2HG: qHTS for the HT-1080-IDH1KD cell line | HT-1080 IDH1 knockdown viability, ATP luminescence, 48 h | 360,000 compounds, 2% hits | Potency, µM (top dose mostly 46.1 µM), without a hit: at the top dose activity, negative = toxicity, most hits filed as cytotoxic;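 also: potency is read from the fitted curve at half-maximal effect; 0% = DMSO wells and -100% = cell-free medium wells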
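CellTiter-Glo luminescence after 48 h compound exposure at 37 degrees C of IDH1-knockdown HT-1080 cells in 5% FBS RPMI. %Activity scaled between DMSO wells and cell-free media wells, with curves fitted and assigned curve classes.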
HT1080NT lethal: qHTS for induction of synthetic lethality in tumor cells producing 2HG: qHTS for the HT-1080-NT fibrosarcoma cell line; AID 686970, 2013; Potency, µM (top dose mostly 46.1 µM), inactives show top-dose activity, negative = less viability, actives largely listed as cytotoxic; HT-1080-NT fibrosarcoma viability, CellTiter-Glo ATP luminescence, 48 h; 360,000 compounds, 1.6% hits;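 also: NT is the 2HG producing partner of a matched IDH1 knockdown line; potency is read from the fitted curve at half-maximal effect; 0% = DMSO-treated cells and -100% = media-only wells without cells; nearly all actives have a fitted effect of over 55% in size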
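Fibrosarcoma NT cells, 750 per well in 5% FBS RPMI, were exposed to compound for 48 hours. Viability: CellTiter-Glo luminescence.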
ELG1 DNA repair: qHTS screen for small molecules that inhibit ELG1-dependent DNA repair in human embryonic kidney (HEK293T) cells expressing luciferase-tagged ELG1; 330,000 compounds, 2.3% hits; HEK293T ELG1-luciferase reporter, luminescence, 16 h; DNA damage induced by 5-fluorouridine; AID 504467, 2011; Potency, µM (highest dose often 46.1 µM), inactives show at the top dose activity change, negative = inhibition, actives largely listed as inhibitors; also: potency is read from the fitted curve at half-maximal effect; nearly all actives have a fitted effect of over 55% in size
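HEK293T cells expressing luciferase-tagged ELG1 (2,000/well) received 5-Fluorouridine plus compound or DMSO for 16 hr at 37 °C. Luciferase was read by ONE-Glo luminescence after 30 min at room temperature.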
IL-1B inflam inh: qHTS for Inhibitors of Inflammasome Signaling: IL-1-beta AlphaLISA Primary Screen; activity change, % at 57.5 µM; 360,000 compounds, 4.7% hits; THP-1 LPS/ATP IL-1B secretion, AlphaLISA, 16 h; active compounds read low; in the data active = activity change below about -50%; inconclusive = mostly about -30% to -49%
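Secreted IL-1B measured by AlphaLISA bead assay after 16 h compound exposure of THP-1 cells; compounds (final up to 57.5 uM) added 1 h before LPS (250 ng/mL) and ATP (1.25 mM) stimulation; lower signal means less secretion.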
* marks the source's active call; other numbers are inactive results; i = inactive; ? = inconclusive; . = no result given; [ ] = dose if it differs, or a comment. Unless noted, calls follow the shape of the dose curve; as a rule, active = well fitted curve in the direction sought with a large enough effect; inconclusive = small, poorly fitted or top-dose-only effect, or another doubt; inactive = no such curve, though single readings can be large; an effect the other way counts as inactive or inconclusive. Unless noted, % is scaled to controls: 0 for no effect and ±100 for the full control effect.

SMILES	DT40 TDP1 CPT	DT40 TDP1 no CPT	HT1080 IDH1KD tx	HT1080NT lethal	ELG1 DNA repair	IL-1B inflam inh
CCOC(=O)[C@H]1[C@H]2COc3ccc(OC)cc3[C@@H]2N2C(=O)c3cc(C)ccc3NC(=O)[C@@]12C	-30%	1%	4%	5%	-8%	-15
COc1cc(C(=O)NCCc2csc(-c3ccc(Cl)cc3)n2)cc(OC)c1OC	?	21µM*	.	.	.	.
CN(C(=O)Nc1ccccc1)C1CCCc2ccccc21 (centres undefined)	-4%	?	2%	-5%	?	-1
COc1ccc(CNC(=O)C2(CC3CC(c4ccccc4)=NO3)CCN(C(=O)Cc3ccc(F)cc3)CC2)cc1 (centres undefined)	?	?	-10%	0%	.	?
NC(CCC(=O)NC(CCSC(CC(=O)O)C(=O)O)C(=O)NCC(=O)O)C(=O)O (centres undefined)	-7%	-4%	.	.	.	.
O=C1C(CSCc2ccccc2)NC(=S)N1c1ccccc1 (centres undefined)	2.9µM*	4.6µM*	11%	-8%	?	-15
COc1ccccc1NC(=O)Cn1c(C)cc(C)c(C#N)c1=O	-5%	11%	.	.	.	.
CC(C)n1nc(C(=O)OCC(=O)NCCc2ccc(S(N)(=O)=O)cc2)c2ccccc2c1=O	-1%	22%	5%	5%	.	11
O=c1c2ccccc2sc2nc(CCl)nn12	?	?	4.6µM*	6.5µM*	.	13
O=C(c1ccccc1Cl)N1CCCCC1CCN1CCOCC1 (centres undefined)	-20%	-16%	.	.	.	.
O=C(c1cc(COc2ccc(F)cc2Cl)on1)N1CCN(C2CCCC2)CC1	18µM*	?	-5%	-8%	2%	?
Cn1c(Cc2ccccc2)nnc1SCc1nc2ccccc2c(=O)[nH]1	1%	-14%	-5%	-18%	1%	5
CCN(CC)S(=O)(=O)c1cc(NC(=O)COc2ccc(C#N)cc2OC)ccc1C	21µM*	23µM*	-12%	-7%	13µM*	0
Cc1ccc(C)c(NC(=O)CSc2c3c(nc4ccc(Cl)cc24)CCCC3)c1	21µM*	21µM*	.	.	.	.
CCCS(=O)(=O)NC(=O)C1(C)CCN(C(=O)Cc2ccc(OC)cc2)C1 (centres undefined)	-11%	-7%	21%	9%	.	43
COc1ccc(-c2cn(-c3ccccc3)c3[n+]2CCS3)cc1	2.3µM*	2.3µM*	13µM*	?	?	-11
O=C(NCC(c1ccco1)S(=O)(=O)c1cccs1)c1ccc(Cl)cc1 (centres undefined)	-26%	?	.	.	.	.
O=c1[nH]c(C2CCN(S(=O)(=O)c3ccc(S(=O)(=O)NC4CC4)cc3)CC2)nc2c1nnn2Cc1ccccc1	-4%	-18%	-20%	?	18µM*	?
Cc1ccc(C)c(S(=O)(=O)N2CCN(C(=O)CNC(=O)c3ccc4ccccc4c3)CC2)c1	?	16µM*	-18%	-19%	?	-6
CC1=Nc2cc(C(=O)N3CCCC3)ccc2Sc2ccc(C)cc21	4%	?	-1%	4%	1%	2
CCCCCCCCN1C(=O)[C@H](CC(=O)NCC2CCCCC2)C[C@@]2(C(=O)OCC)CCC=C12	16µM*	18µM*	?	?	.	-25
COc1ccc(-n2nnnc2C2CCN(S(=O)(=O)c3cc(Cl)ccc3OC)CC2)cc1	13µM*	18µM*	.	.	.	.
COc1ccc(C(CNC(=O)c2oc3ccc(OC)cc3c2C)N2CCCC2)cc1 (centres undefined)	23µM*	16µM*	-17%	?	-16%	?
Cc1ccc(NC(=O)C(C)OC(=O)c2cc(=O)[nH]c3ccccc23)cc1S(=O)(=O)N1CCOCC1 (centres undefined)	2%	8%	18%	5%	.	27
CCCCn1nc(CC(=O)NCCN(CC)CC)c2ccccc2c1=O	-21%	?	3%	3%	-10%	4
SMILES	DT40 TDP1 CPT	DT40 TDP1 no CPT	HT1080 IDH1KD tx	HT1080NT lethal	ELG1 DNA repair	IL-1B inflam inh
CC(C)NC(=S)NCc1cccs1	-13%	5%	-3%	-2%	-5%	11
CCOc1c(Br)cc(/C=C(\C#N)C(=O)NC2CC2)cc1OC	?	?	?	23µM*	0%	-13
COc1ccc(N(CC(=O)Nc2cccc(C(C)=O)c2)S(=O)(=O)c2ccccc2)c(OC)c1	7.3µM*	6.5µM*	.	.	.	.
CCCCCOc1ccc(CN2CCOCC2)cc1Cl	-25%	-19%	-15%	-11%	?	-22
Cc1nonc1OCCN1CCN(c2ccc([N+](=O)[O-])cc2)CC1	?	?	-4%	-13%	21µM*	-5
CN(c1ccc(-c2csc(NC(=O)C3CC(=O)N(Cc4ccco4)C3)n2)cc1)S(C)(=O)=O (centres undefined)	?	-16%	-1%	2%	?	-2
O=C1NC(=S)S/C1=C\c1cc(Cl)ccc1Cl	21µM*	?	-22%	?	.	-16
CC(=O)Nc1nc(-c2ccc3c(c2)CCN3C(=O)C2CC2)c(C)s1	1.5µM*	1.3µM*	?	-27%	?	-5
Cc1nc(Nc2ccccc2)sc1C	4%	19%	7%	-28%	2%	2
CCOc1ncccc1C(=O)Nc1ccc(Cl)c(S(=O)(=O)N2CCCC2)c1	21µM*	21µM*	12%	-1%	?	5
Cc1c(N2C(=O)CSC2=S)c(=O)n(-c2ccccc2)n1C	?	?	-5%	-13%	?	-77*
O=C(c1ccoc1)N1CCC2(CC1)Oc1ccc(Cl)cc1C(=O)C21CC(c2cccnc2)=NO1 (centres undefined)	-14%	-13%	3%	2%	-25%	-7
Cc1ccc(NC2CCCN(C(=O)CN3C(=O)c4ccccc4C3=O)C2)cc1C (centres undefined)	-22%	-3%	7%	3%	0%	i
COC(=O)c1ccc(C(=O)N2CCCC(CNC(=O)c3ccccc3Cl)C2)cc1 (centres undefined)	-8%	-1%	15%	21%	24%	-1

Bioassay records: PubChem BioAssay, National Center for Advancing Translational Sciences (NCATS)
